Test results reported in publication PMC7862700, “An all-to-all approach to the identification of sequence-specific readers for epigenetic DNA modifications on cytosine”.

Key:
Assay in all cases: DAPPL (digital affinity profiling via proximity ligation, sequencing); 10 mM Tris-HCl pH 7.5, 50 mM NaCl, 1 mM DTT, 4% glycerol, room temperature, 30 min; GST-TFs on glutathione beads, 16-mer random dsDNA library, 0.1% formaldehyde crosslink after washing; high values mean tight binding
Conditions in all cases: protein: recombinant; tags: N-terminal GST; dsDNA, one strand shown
[1] = target: T1, FEV (Homo sapiens, UniProt Q99581 1-238)
T1 sequence: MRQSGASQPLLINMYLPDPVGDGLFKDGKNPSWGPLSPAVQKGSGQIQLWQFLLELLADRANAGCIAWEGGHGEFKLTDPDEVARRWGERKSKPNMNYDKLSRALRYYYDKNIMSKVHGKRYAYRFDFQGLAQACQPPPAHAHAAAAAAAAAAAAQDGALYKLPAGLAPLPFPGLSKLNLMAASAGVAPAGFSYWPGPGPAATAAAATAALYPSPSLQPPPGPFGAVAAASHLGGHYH
Outline: (§1)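 GST fusions of human transcription factors were expressed in yeast and captured with glutathione beads. Once given DNA barcodes and pooled alongside a tag-only sample, they were incubated for 30 min at room temperature with 200 nmole of a random double-stranded 16-mer DNA library in Tris/NaCl/DTT/glycerol buffer, then washed, crosslinked (0.1% formaldehyde), proximity-ligated, PCR-amplified and sequenced on an Illumina NextSeq500. The binding signal of each hexamer is its read frequency for a factor divided by its frequency for the tag-only sample.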

[2] = target: ETV5 (Homo sapiens, UniProt P41161 1-510)
Sequence of ETV5 (P41161 whole entry): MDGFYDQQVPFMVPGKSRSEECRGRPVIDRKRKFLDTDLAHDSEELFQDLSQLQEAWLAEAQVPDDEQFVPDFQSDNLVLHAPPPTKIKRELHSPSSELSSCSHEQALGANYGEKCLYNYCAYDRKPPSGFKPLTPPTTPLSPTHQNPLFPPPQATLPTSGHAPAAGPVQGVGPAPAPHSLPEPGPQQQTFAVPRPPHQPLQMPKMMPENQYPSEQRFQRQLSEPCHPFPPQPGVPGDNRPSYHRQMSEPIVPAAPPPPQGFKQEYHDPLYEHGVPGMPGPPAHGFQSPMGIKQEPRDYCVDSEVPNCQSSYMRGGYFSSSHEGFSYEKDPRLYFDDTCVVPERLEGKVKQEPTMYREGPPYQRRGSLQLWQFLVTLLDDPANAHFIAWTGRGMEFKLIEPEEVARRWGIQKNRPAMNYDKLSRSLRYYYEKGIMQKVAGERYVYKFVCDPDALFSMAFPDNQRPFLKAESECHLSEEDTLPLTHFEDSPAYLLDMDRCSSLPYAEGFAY
Outline: as §1

[3] = target: T2, SPIC (Homo sapiens, UniProt Q8N5J4 1-248)
T2 sequence: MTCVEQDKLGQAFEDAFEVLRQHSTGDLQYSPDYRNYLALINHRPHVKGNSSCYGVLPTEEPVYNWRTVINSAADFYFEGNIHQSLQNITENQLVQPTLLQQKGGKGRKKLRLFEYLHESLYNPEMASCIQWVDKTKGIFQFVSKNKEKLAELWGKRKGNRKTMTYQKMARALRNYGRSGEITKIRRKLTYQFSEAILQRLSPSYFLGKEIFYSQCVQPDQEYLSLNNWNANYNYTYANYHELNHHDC
Outline: as §1

[4] = target: ELF4 (Homo sapiens, UniProt Q99607 1-663)
Sequence of ELF4 (Q99607 whole entry): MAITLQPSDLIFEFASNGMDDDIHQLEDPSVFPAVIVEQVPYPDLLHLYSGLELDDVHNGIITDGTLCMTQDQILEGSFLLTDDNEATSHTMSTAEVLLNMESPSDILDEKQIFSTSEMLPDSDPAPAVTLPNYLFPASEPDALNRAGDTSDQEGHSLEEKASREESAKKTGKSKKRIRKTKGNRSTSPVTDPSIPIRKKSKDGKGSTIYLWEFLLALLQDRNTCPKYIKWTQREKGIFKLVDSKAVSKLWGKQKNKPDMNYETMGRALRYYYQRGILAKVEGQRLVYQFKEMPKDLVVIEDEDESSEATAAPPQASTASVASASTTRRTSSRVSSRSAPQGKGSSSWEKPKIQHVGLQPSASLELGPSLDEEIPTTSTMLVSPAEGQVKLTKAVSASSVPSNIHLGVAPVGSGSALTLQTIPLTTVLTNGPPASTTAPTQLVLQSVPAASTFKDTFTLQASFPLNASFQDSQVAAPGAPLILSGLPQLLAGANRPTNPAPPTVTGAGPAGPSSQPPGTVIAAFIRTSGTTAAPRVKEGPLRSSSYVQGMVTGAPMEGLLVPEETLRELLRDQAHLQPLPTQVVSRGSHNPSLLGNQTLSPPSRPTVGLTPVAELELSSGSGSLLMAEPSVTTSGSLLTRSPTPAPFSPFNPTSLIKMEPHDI
Outline: as §1

[5] = target: T3, ELK4 (Homo sapiens, UniProt P28324-2 1-405)
T3 sequence: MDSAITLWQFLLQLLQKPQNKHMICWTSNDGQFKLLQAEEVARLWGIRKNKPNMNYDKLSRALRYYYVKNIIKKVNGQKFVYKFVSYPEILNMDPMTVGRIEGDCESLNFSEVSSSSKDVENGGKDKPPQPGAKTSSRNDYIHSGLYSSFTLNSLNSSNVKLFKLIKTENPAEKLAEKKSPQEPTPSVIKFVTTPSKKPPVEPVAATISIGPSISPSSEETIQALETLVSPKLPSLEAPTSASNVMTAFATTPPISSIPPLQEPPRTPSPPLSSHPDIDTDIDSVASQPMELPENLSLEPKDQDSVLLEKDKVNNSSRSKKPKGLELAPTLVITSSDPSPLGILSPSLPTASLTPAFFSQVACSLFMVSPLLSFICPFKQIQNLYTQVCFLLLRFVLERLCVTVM
Outline: as §1

[6] = target: T4, ETV2 (Homo sapiens, UniProt O00321 1-342)
T4 sequence: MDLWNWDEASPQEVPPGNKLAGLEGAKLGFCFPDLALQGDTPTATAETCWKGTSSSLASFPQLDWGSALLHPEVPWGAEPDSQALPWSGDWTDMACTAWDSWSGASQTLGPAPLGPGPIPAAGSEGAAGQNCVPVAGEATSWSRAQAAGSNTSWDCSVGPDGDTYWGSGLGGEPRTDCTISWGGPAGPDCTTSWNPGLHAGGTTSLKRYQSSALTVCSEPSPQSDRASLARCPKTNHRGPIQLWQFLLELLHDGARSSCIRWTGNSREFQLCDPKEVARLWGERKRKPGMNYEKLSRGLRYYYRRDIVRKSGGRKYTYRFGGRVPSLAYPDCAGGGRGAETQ
Outline: as §1

[7] = target: T5, ELF3 (Homo sapiens, UniProt P78545 1-371)
T5 sequence: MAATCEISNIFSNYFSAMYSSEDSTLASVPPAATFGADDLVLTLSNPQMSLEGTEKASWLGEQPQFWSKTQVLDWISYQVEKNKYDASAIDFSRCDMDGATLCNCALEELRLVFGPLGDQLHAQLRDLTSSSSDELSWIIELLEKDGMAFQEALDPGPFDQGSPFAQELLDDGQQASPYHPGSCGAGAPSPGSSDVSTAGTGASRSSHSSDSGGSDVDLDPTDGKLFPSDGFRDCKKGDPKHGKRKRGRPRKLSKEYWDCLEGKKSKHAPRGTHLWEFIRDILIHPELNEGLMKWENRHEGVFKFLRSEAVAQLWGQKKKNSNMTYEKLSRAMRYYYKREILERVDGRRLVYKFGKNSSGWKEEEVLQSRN
Outline: as §1

[8] = target: ETV1 (Homo sapiens, UniProt P50549 1-477)
Sequence of ETV1 (P50549 whole entry): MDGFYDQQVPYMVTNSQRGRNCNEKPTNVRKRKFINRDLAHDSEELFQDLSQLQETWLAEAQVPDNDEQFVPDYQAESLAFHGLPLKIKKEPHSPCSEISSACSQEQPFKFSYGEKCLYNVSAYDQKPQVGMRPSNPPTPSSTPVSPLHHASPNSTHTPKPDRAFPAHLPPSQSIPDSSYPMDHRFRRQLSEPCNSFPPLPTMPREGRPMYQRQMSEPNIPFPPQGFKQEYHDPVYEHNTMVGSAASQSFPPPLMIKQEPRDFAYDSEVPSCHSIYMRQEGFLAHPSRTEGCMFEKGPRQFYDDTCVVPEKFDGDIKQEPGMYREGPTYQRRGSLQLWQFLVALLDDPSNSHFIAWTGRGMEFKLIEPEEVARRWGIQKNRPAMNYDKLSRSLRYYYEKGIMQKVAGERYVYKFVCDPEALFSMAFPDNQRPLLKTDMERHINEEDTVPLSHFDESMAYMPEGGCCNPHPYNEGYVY
Outline: as §1

[9] = target: T6, ERF (Homo sapiens, UniProt P50548 1-548)
T6 sequence: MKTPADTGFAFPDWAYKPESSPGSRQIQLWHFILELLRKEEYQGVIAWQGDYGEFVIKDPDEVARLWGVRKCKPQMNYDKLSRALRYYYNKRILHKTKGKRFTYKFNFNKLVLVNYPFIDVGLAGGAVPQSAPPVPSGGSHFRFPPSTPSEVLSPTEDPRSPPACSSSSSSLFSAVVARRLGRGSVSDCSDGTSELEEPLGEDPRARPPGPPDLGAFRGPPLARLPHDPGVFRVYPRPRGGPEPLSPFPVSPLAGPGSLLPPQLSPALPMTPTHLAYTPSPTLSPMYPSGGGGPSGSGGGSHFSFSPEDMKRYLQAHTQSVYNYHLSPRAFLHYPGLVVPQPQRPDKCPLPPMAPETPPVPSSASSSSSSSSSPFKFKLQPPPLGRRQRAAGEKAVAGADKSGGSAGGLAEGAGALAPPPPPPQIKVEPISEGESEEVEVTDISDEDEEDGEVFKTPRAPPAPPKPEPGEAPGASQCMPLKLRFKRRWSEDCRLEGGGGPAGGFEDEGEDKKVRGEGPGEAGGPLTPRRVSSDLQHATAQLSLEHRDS
Outline: as §1

[10] = target: T7, ETV3L (Homo sapiens, UniProt Q6ZN32 1-361)
T7 sequence: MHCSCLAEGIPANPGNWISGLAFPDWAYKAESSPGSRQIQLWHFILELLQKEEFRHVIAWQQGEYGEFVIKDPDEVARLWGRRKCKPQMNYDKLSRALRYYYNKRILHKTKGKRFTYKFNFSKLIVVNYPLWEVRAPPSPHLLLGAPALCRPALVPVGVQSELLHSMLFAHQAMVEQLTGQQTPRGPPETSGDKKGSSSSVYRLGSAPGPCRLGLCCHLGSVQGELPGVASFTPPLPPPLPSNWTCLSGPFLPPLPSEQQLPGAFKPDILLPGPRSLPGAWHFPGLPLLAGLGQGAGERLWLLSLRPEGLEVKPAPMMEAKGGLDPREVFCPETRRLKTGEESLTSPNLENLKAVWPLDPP
Outline: as §1

[11] = target: T8, ETS2 (Homo sapiens, UniProt P15036 1-469)
T8 sequence: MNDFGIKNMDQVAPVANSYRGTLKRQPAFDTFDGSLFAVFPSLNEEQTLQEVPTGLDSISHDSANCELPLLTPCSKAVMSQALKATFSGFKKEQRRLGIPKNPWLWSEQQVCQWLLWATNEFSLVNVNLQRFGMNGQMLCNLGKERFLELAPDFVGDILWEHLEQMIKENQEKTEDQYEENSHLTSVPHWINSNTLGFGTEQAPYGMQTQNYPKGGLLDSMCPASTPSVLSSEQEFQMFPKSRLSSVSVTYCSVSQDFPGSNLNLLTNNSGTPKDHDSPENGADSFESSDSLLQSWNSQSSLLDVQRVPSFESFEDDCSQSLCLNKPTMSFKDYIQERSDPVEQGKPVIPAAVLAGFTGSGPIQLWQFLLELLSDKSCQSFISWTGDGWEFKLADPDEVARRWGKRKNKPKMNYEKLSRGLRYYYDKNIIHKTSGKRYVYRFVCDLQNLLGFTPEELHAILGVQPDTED
Outline: as §1

[12] = target: T9, SPDEF (Homo sapiens, UniProt O95238 1-335)
T9 sequence: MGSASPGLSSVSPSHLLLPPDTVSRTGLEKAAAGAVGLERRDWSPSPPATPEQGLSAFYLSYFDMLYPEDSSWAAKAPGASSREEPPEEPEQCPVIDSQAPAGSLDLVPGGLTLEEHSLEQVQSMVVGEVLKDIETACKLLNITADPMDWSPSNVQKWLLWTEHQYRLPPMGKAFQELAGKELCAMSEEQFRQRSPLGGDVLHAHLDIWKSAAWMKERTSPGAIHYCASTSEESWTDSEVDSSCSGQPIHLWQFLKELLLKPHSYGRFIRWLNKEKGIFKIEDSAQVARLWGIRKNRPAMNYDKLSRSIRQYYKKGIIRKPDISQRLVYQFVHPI
Outline: as §1

[13] = target: T10, ETV7 (Homo sapiens, UniProt Q9Y603 1-341)
T10 sequence: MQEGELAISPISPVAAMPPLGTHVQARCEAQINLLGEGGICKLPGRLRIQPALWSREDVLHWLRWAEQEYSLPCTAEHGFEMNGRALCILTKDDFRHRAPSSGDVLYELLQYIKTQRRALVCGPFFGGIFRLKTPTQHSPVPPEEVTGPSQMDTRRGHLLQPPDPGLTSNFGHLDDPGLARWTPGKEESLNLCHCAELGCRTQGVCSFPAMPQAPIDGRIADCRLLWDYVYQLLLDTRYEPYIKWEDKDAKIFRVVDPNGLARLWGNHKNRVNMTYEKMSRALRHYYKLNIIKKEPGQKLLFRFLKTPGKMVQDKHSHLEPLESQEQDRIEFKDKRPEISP
Outline: as §1

[14] = target: T11, ELF5 (Homo sapiens, UniProt Q9UKW6-2 1-255)
T11 sequence: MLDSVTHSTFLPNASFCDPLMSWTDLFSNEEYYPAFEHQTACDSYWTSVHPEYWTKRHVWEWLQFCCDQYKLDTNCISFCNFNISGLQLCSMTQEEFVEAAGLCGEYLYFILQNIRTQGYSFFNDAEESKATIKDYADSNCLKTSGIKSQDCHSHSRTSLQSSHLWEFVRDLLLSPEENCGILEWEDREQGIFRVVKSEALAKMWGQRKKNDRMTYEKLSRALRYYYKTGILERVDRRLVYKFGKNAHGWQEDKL
Outline: as §1

[15] = target: T12, ETV3 (Homo sapiens, UniProt P41162-2 1-143)
T12 sequence: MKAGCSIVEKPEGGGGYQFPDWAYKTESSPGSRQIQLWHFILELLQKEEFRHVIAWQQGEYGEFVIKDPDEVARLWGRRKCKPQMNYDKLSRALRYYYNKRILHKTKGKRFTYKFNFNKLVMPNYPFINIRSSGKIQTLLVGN
Outline: as §1

[16] = target: ETV6 (Homo sapiens, UniProt P41212 1-452)
Sequence of ETV6 (P41212 whole entry): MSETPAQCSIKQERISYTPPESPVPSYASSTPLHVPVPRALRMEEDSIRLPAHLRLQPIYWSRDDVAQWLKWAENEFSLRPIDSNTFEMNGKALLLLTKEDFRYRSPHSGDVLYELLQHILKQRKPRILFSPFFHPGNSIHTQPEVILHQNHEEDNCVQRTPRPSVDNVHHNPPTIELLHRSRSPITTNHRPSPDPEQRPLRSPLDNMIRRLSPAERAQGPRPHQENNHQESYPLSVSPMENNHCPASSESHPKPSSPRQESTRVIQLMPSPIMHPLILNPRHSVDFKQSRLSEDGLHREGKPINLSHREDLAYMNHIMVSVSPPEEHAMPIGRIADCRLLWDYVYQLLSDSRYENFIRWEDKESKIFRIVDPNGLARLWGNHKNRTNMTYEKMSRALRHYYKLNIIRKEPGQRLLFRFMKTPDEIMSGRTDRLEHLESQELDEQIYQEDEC
Outline: as §1

CCAACG
binding signal [1]: 1.14 fold enrichment (6-mer frequency, TF over GST control)
binding signal [2]: 1.06 fold enrichment (6-mer frequency, TF over GST control)
binding signal [3]: 1.11 fold enrichment (6-mer frequency, TF over GST control)
binding signal [4]: 1.21 fold enrichment (6-mer frequency, TF over GST control)
binding signal [5]: 1.12 fold enrichment (6-mer frequency, TF over GST control)
binding signal [6]: 1.14 fold enrichment (6-mer frequency, TF over GST control)
binding signal [7]: 1.17 fold enrichment (6-mer frequency, TF over GST control)
binding signal [8]: 1.11 fold enrichment (6-mer frequency, TF over GST control)
binding signal [9]: 1.29 fold enrichment (6-mer frequency, TF over GST control)
binding signal [10]: 1.1 fold enrichment (6-mer frequency, TF over GST control)
binding signal [11]: 1.08 fold enrichment (6-mer frequency, TF over GST control)
binding signal [12]: 1.13 fold enrichment (6-mer frequency, TF over GST control)
binding signal [13]: 1.13 fold enrichment (6-mer frequency, TF over GST control)
binding signal [14]: 1.1 fold enrichment (6-mer frequency, TF over GST control)
binding signal [15]: 1.09 fold enrichment (6-mer frequency, TF over GST control)
binding signal [16]: 1.22 fold enrichment (6-mer frequency, TF over GST control)
